Assay outcomes: PubChem, National Center for Advancing Translational Sciences (NCATS)
Sampled rows, rich in hits. Any-hit rate of the full collection: about 21%.
Pf growth 48h – P. falciparum growth inhibition at 48 hours (one generation); hit rate 5.9% among 310,000; AID 504832; P. falciparum luciferase growth in erythrocytes, 48 h; Potency, µM (top dose mostly 28.7 µM), without a hit: top-dose activity change, negative = inhibition, usual class: inhibitors; note: potency is the fitted concentration of half-maximal effect; % is set by controls: 0 for no effect and ±100 for the full control effect
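Firefly luciferase activity from engineered P. falciparum reports growth; inhibitors lower the luminescent signal. Cultures contained 2% hematocrit erythrocytes at 0.1% final parasitemia.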
HCV inhibitor – inhibitors of hepatitis C virus infection. Potency, µM (series often up to 41.8 µM), inactives show at the top dose activity change, negative = inhibition, most hits filed as inhibitors. Huh7.5.1 HCVcc-Cre infection, luciferase reporter, 44 h. hit rate 3.4% among 340,000; note: potency is the fitted concentration of half-maximal effect; % is set by controls: 0 for no effect and ±100 for the full control effect
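After 44 h co-culture of compound, cells and HCVcc-Cre (~0.5 moi), substrate is added for 15 min at room temperature and luciferase measured over 15 sec. Cells were seeded at 1,000/well and pre-cultured 4 h.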
Cycloheximide cs – counter-screen for Shiga toxin inhibitors: cycloheximide protein synthesis inhibition | cell reporter, cycloheximide protein synthesis inhibition counterscreen | max response, % | hit rate 12% among 300,000; in the data active = max response mostly above about 13%, no sharp cut-off; inactive = mostly below about 14%; note: read at 38.3 µM for the half of the compounds with a filed dose; 0% is about no effect
Shiga toxin inh – inhibitors of Shiga toxin in Vero cells. Vero cells, Shiga toxin protein synthesis inhibition reporter. inhibition, % at 38.7 µM. hit rate 9.2% among 290,000; in the data active = inhibition mostly above about 28%, no sharp cut-off; inactive = mostly below about 43%; note: 0% is about no effect
AMA1 RON2 block – AMA1-RON2 (P. falciparum) interaction inhibition; AlphaScreen AMA1-biotinylated RON2 peptide binding; Potency, µM (highest dose often 58.2 µM), for inactives: top-dose activity change, negative = inhibition, usual class: inhibitors; hit rate 0.2% among 360,000;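 note: potency is the fitted concentration of half-maximal effect; 0% = vehicle wells and -100% = peptide control; nearly all actives have a fitted effect of over 45% in size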
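AMA1 (3D7) with his tag at 25 nM final met compounds first, then biotinylated RON2 peptide at 25 nM; detection used donor plus acceptor beads, 10 µg/mL apiece, read by AlphaScreen after 30 min at room temperature.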
Pf growth 96h – P. falciparum growth inhibition at 96 hour, primary screen for plastid delayed-death inhibitors; P. falciparum luciferase reporter growth, 96 h; Potency, µM (top dose mostly 28.7 µM), inactives show top-dose activity change, negative = inhibition, actives largely listed as inhibitors; hit rate 6.9% among 320,000; AID 504834; note: potency is the fitted concentration of half-maximal effect; % is set by controls: 0 for no effect and ±100 for the full control effect
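Luminescence readout: decreased luciferase signal marks inhibited growth of reporter-expressing P. falciparum in infected red cells (2% hematocrit, 0.05% parasitemia final), exposed to compound two generations (96 h, 37 C, 5% CO2).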
* marks the source's active call; other numbers are inactive results; [ ] = another dose, or the depositor's remark. Unless noted, calls come from the whole dose curve; as a rule, active = well fitted curve in the direction sought with a large enough effect; inconclusive = small, poorly fitted or top-dose-only effect, or another doubt; inactive = no such curve, though single readings can be large; an effect the other way counts as inactive or inconclusive.

Results for O=S(=O)(Nc1cc(Br)cc2cccnc12)c1ccccc1 ?
Cycloheximide cs: -5.0; Shiga toxin inh: -12.2

Results for COc1ccc(-n2c(SC)nc3sc4c(c3c2=O)CCN(C)C4)cc1 ?
Pf growth 48h: 3.7µM*; HCV inhibitor: inconclusive; Cycloheximide cs: -2.8; Shiga toxin inh: -4.5; AMA1 RON2 block: -4.2%; Pf growth 96h: 7.38µM*

What do the screens show for `COc1ccc(N(CC(=O)NN=C2CCN(C)CC2)S(=O)(=O)c2ccc(NC(C)=O)cc2)cc1`?
Pf growth 48h: -7.4%; HCV inhibitor: -7.6%; Cycloheximide cs: -4.4; Shiga toxin inh: -1.7; AMA1 RON2 block: 2.8%; Pf growth 96h: inconclusive

Results for COc1ccc(Cc2nnc(SCC(=O)c3ccc4c(c3)NC(=O)CO4)o2)cc1 ?
Pf growth 48h: inconclusive; HCV inhibitor: -9.8%; AMA1 RON2 block: 3.8%; Pf growth 96h: -6.5%

Results for COc1cccc(C(=O)NC2CCCC2)c1 ?
Pf growth 48h: 13.8%; HCV inhibitor: 1.5%; Cycloheximide cs: 7.4; Shiga toxin inh: 43.2; AMA1 RON2 block: -1.7%; Pf growth 96h: 4.65µM*

Results for Cc1cccc(NC(=S)NC(=O)CCc2ccccc2)c1C ?
HCV inhibitor: -6.3%; Cycloheximide cs: 18.2*; Shiga toxin inh: 22.2; AMA1 RON2 block: 20.6%; Pf growth 96h: inconclusive

How did O=C(NCC1CCCO1)C(c1cccs1)N(Cc1ccccc1)C(=O)c1ccc(-c2ccccc2)[nH]1 (stereo unspecified) do in these assays?
Pf growth 48h: inconclusive; HCV inhibitor: 11.2%; Cycloheximide cs: 5.2; Shiga toxin inh: -4.6; AMA1 RON2 block: inconclusive; Pf growth 96h: inactive

Results for CC1CCCC(C)N1C(=O)COc1ccc(F)cc1 (stereo unspecified) ?
Pf growth 48h: 9.7%; HCV inhibitor: 10.3%; Cycloheximide cs: 25.7*; Shiga toxin inh: 11.8; AMA1 RON2 block: 0.6%; Pf growth 96h: inconclusive

Results for Cn1nc(C(C)(C)C)c([N+](=O)[O-])c1C(=O)NC1CCCCC1 ?
Pf growth 48h: -1.7%; HCV inhibitor: -9.0%; Cycloheximide cs: 6.6; Shiga toxin inh: 1.2; AMA1 RON2 block: 6.0%; Pf growth 96h: 11.7%

What do the screens show for `O=C1CC(/C=C/c2ccncc2)=Nc2ccccc2N1`?
Pf growth 48h: 14.0%; HCV inhibitor: inconclusive; Cycloheximide cs: 30.5*; Shiga toxin inh: 32.8; AMA1 RON2 block: 2.1%; Pf growth 96h: inconclusive

What do the screens show for `CC(=O)n1nc(-c2ccccc2)nc1NCc1cccs1`?
Pf growth 48h: 24.5%; HCV inhibitor: 3.0%; Cycloheximide cs: 25.4*; Shiga toxin inh: 29.5; AMA1 RON2 block: -2.9%; Pf growth 96h: inconclusive

Results for CCCC(=O)N1CCC1(C)C(=O)NS(=O)(=O)c1cccc(Cl)c1 (stereo unspecified) ?
AMA1 RON2 block: -3.8%

Results for O=C(NCC1CCCO1)c1cc([N+](=O)[O-])ccc1N1CCC(Cc2ccccc2)CC1 (stereo unspecified) ?
Pf growth 48h: 11.7µM*; HCV inhibitor: -25.9%; AMA1 RON2 block: -4.2%; Pf growth 96h: inconclusive

Results for Cc1ccc(Cc2c(-c3ccc(Cl)cc3)nc3c(Cl)cc(C(F)(F)F)cn23)cc1 ?
AMA1 RON2 block: -0.4%

What do the screens show for `CCOC(=O)C1=C(COC(=O)c2ccc(Cl)nc2)NC(=O)NC1C` (stereo unspecified)?
HCV inhibitor: -3.0%; AMA1 RON2 block: 5.7%

How did CCC(C)NC(=O)Cn1c(COc2ccc(Cl)cc2Cl)nc2ccccc21 (stereo unspecified) do in these assays?
Pf growth 48h: 148.9%; HCV inhibitor: 20.8%; Cycloheximide cs: 33.2*; Shiga toxin inh: 38.7*; AMA1 RON2 block: -0.6%[11.6 µM]; Pf growth 96h: 155.8%

Results for CC(C)(C)n1nnnc1C(c1ccccc1)N1CCCN(Cc2ccc(F)cc2)CC1 (stereo unspecified) ?
AMA1 RON2 block: -5.5%

Results for Cc1cc(=O)oc2c(C)c(OC(C)C(=O)NCC(O)c3ccccc3)ccc12 (stereo unspecified) ?
Pf growth 48h: inconclusive; HCV inhibitor: inconclusive; Cycloheximide cs: 1.5; Shiga toxin inh: -9.2; AMA1 RON2 block: -5.7%; Pf growth 96h: inconclusive

How did C=CCNCC(=O)Nc1sc2c(c1C(=O)Nc1ccc(OC)cc1OC)CCC2 do in these assays?
Pf growth 48h: 11.7µM*; HCV inhibitor: 10µM*; Cycloheximide cs: -3.6; Shiga toxin inh: 8.6; AMA1 RON2 block: 57.7%; Pf growth 96h: 32.5%

What do the screens show for `Oc1ccccc1/C=N/NC1=NCCCCC1`?
Pf growth 48h: 64.6%; HCV inhibitor: 13.5%; Cycloheximide cs: 33.7*; Shiga toxin inh: 94.8*; AMA1 RON2 block: 63.0%; Pf growth 96h: 26.5%

Results for O=C(OCC(=O)N1CCc2ccccc21)C1=COCCO1 ?
Pf growth 48h: 65.2%; HCV inhibitor: 9.8%; Cycloheximide cs: 37.5*; Shiga toxin inh: 56.1*; AMA1 RON2 block: 0.0%; Pf growth 96h: inconclusive

What do the screens show for `CC(C)c1ccc(NC(=O)c2cc(Br)ccc2Br)cc1`?
Pf growth 48h: -13.5%; HCV inhibitor: inconclusive; Cycloheximide cs: 43.1*; Shiga toxin inh: 60.0*; AMA1 RON2 block: 13.4%; Pf growth 96h: inconclusive

What do the screens show for `COC(=O)c1ccc(OCc2nn[nH]n2)cc1`?
Pf growth 48h: 17.4%; HCV inhibitor: 17.0%; Cycloheximide cs: -2.3; Shiga toxin inh: 5.9; AMA1 RON2 block: -2.4%; Pf growth 96h: 5.1%

What do the screens show for `Clc1ncccc1-c1nc2ccccc2s1`?
Pf growth 48h: 111.3%; HCV inhibitor: inconclusive; Cycloheximide cs: 34.4*; Shiga toxin inh: 105.9*; AMA1 RON2 block: 9.0%; Pf growth 96h: 161.1%

What do the screens show for `CCCn1c(NCc2cccc(OC)c2O)nc2ccccc21`?
Pf growth 48h: 11.7µM*; HCV inhibitor: inconclusive; Cycloheximide cs: 27.9*; Shiga toxin inh: 39.2*; AMA1 RON2 block: -4.1%; Pf growth 96h: 106.8%

What do the screens show for `CC(C)Cc1nnc(NC(=O)CCC(=O)N2CCN(Cc3ccc(Cl)cc3)CC2)s1`?
Pf growth 48h: inconclusive; HCV inhibitor: inconclusive; Cycloheximide cs: -5.4; Shiga toxin inh: -6.9; AMA1 RON2 block: -2.5%; Pf growth 96h: 12.1%

How did COc1cccc(NC(=O)CN(C)C(=O)c2ccc(NC(=O)CC3SC(N4CCCC4)=NC3=O)cc2)c1 (stereo unspecified) do in these assays?
HCV inhibitor: 6.0%; AMA1 RON2 block: -6.8%

What do the screens show for `O=C(/C=C/c1ccc(-c2ccccc2)o1)c1ccccc1`?
Pf growth 48h: 145.0%; HCV inhibitor: -23.2%; Cycloheximide cs: 74.3*; Shiga toxin inh: 71.8*; AMA1 RON2 block: -22.9%; Pf growth 96h: 21.7%
